Assay results as given in PubChem BioAssay.
“And” between values parts separate entries of the source, which are not always exact repeats. Equal entries are not always repeated. The source made the active and inactive calls.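 Rule for the calls, unless noted: active = thallium flux through the channel raised or lowered by more than 3 SD from vehicle-only wells, actives on both sides; inactive = the rest.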

Columns and labels:
[1] = liver-stage malaria parasite growth inhibition, primary screen, cell-based, HepG2, luciferase luminescence, HepG2 viability (AID 624349; in the data active = parasite load remaining mostly below about 12%, no sharp cut-off; inactive = mostly above about 10%;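 note: 100% = mean of DMSO negative control wells on the same plate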); conditions: P. berghei liver stage in HepG2, luciferase luminescence, concentration not given here; parasite load remaining: stronger effect = lower value; viability: measured here: HepG2 viability without parasites
[2] = Cy5 fluorescence interference with SSB-bound oligo, artefact control for HCV NS3 helicase inhibitor project, biochemical, NIH Clinical Collection, E. coli SSB (AID 743268; call rule not given here)
[3] = tested on: Hepatitis C virus NS3 helicase; experiment: HCV NS3 helicase inhibitors, primary screen, biochemical, fluorescence polarization, NIH Clinical Collection (AID 743270; call rule not given here); conditions: NS3 helicase binding to Cy5-dT15 DNA, stronger effect = higher value, concentration not given here
[4] = target: Single-stranded DNA-binding protein (Escherichia coli (strain K12)) (UniProt P0AGE0); experiment: E. coli SSB displacement from DNA, counter-screen for HCV NS3 helicase inhibitor project, biochemical, fluorescence polarization, NIH Clinical Collection (AID 743271; in the data active = inhibition above about 28%); conditions: stronger effect = higher value, concentration not given here
[5] = fluorescence interference in NS3h assay format, artefact control for HCV NS3 helicase inhibitor project, biochemical, NIH Clinical Collection (AID 743272; call rule not given here;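 note: HCV NS3 helicase with a Cy5 labelled single stranded DNA probe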); conditions: fluorescence interference counterscreen, stronger effect = lower value
[6] = tested on: Neuropilin-2 / VEGF-C interaction (human); experiment: inhibitors of NRP2–VEGF-C binding, biochemical, microplate binding format, z-score (AID 743281; call rule not given here); conditions: microplate NRP2/VEGF-C binding assay; stronger effect = lower value
[7] = modulation of C. elegans fzo-1 (AID 1259413; call rule not given here;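 note: fzo-1 mutant C. elegans worms in liquid wells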); conditions: C. elegans fzo-1 modulator screen, mean read-out; stronger effect = higher value
[8] = tested on: F380Y; experiment: modulators of BK channel variants, profiling panel, selectivity assay, cell-based, U2OS BacMam, thallium flux, beta subunits (AID 1259406); conditions: at 30 µM;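 note: initial slope of Thallos dye fluorescence rise after thallium is added; log ratio against the mean of 0.3% DMSO vehicle wells on the same plate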
[9] = tested on: F380Y/beta1; experiment: as above; conditions: at 30 µM
[10] = tested on: F380Y/beta2Delta; experiment: as above; conditions: at 30 µM
[11] = tested on: F380Y/beta4; experiment: as above; conditions: at 30 µM
[12] = target: Calcium-activated potassium channel subunit alpha-1 (Homo sapiens) + Leucine-rich repeat-containing protein 26 (Homo sapiens) (UniProt Q12791+Q2I0M4); experiment: as above; conditions: F380Y/Slo1WT/gamma1, at 30 µM
[13] = tested on: R275C; experiment: as above; conditions: at 30 µM
[14] = tested on: R275C/beta1; experiment: as above; conditions: at 30 µM
[15] = tested on: R275C/beta2Delta; experiment: as above; conditions: at 30 µM
[16] = tested on: R275C/beta4; experiment: as above; conditions: at 30 µM
[17] = tested on: R275C/Slo1WT/beta2; experiment: as above; conditions: at 30 µM
[18] = sensitizers of A549 cells to miR-34 induction, primary screen, imaging, A549 dox-inducible miR-34, nuclei and caspase counts (AID 1347080;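 active = compounds whose cell count with miR-34 switched on is under 0.7 times the count with it off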); conditions: A549 miR-34 inducible, Hoechst nuclei count, 48 h
[19] = survival rescue of mitochondrial mutant cells in low glucose, primary screen, MELAS cybrids, Rieske KO mouse fibroblasts, CellTiter-Glo (AID 1508586;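 active = mean z-score across replicates of 1.96 or higher in either the MELAS or the Rieske mutant cell line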;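 note: z relative to plate mean and SD of compound and empty wells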)
[20] = viability rescue of complex I mutant cybrids, primary screen, cell-based, galactose medium, ATP luminescence (AID 1645843;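 active = z-score of at least 1.8 in each of two replicates, scored against plate mean and spread of sample wells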;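 note: positive z means more ATP and so rescue of galactose-driven cybrid death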); conditions: complex I mutant cybrid cells, 72 h, stronger effect = higher value
[21] = stronger effect = lower value, cell number ratio, induced over uninduced
[22] = measured here: relative caspase fold change +Dox/-Dox
[23] = measured here: total cells with miR-34 induction, stronger effect = lower value
[24] = measured here: total cells without miR-34 induction

Chain of Calcium-activated potassium channel subunit alpha-1 (Homo sapiens) + Leucine-rich repeat-containing protein 26 (Homo sapiens) (Q2I0M4 whole entry, looked up, one chain of several): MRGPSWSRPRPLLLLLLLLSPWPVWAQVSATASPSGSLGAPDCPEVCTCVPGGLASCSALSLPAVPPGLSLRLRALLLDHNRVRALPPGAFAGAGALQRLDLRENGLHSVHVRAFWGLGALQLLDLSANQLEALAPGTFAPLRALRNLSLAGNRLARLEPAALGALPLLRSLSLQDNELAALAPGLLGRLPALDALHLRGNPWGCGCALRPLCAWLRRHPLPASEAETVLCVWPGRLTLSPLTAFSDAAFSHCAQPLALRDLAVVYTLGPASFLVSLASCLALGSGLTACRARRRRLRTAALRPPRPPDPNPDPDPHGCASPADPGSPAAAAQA

CC(=O)[C@@]1(O)CC[C@H]2[C@@H]3C[C@H](C)C4=CC(=O)CC[C@]4(C)[C@H]3CC[C@@]21C
68%: viability [1]
inactive: parasite load remaining [1] 37.7% | fluorescence ratio [2] 0.96 | inhibition [3] -0.22% | inhibition [4] -0.39% | fluorescence ratio [5] 0.95 | z-score [6] -0.215 | mean signal [7] 243 | log fold change Tl+ flux [8] 0.0243 | log fold change Tl+ flux [9] 0.0476 | log fold change Tl+ flux [10] 0.0349 | log fold change Tl+ flux [11] -0.018 | log fold change Tl+ flux [12] 0.00484 | log fold change Tl+ flux [13] -0.0195 | log fold change Tl+ flux [14] 0.0286 | log fold change Tl+ flux [15] -0.00744 | log fold change Tl+ flux [16] 0.0101 | log fold change Tl+ flux [17] -0.0331

CCC1=C[C@H]2CN(C1)Cc1c([nH]c3ccccc13)[C@@](C(=O)OC)(c1cc3c(cc1OC)N(C)[C@H]1[C@@](O)(C(=O)OC)[C@H](OC(C)=O)[C@]4(CC)C=CCN5CC[C@]31[C@@H]54)C2
inactive: parasite load remaining [1] 32.2% | inhibition [3] -1.98% | inhibition [4] 9.91% | z-score [6] 1.48 | mean signal [7] 244 | log fold change Tl+ flux [8] 0.0913 | log fold change Tl+ flux [9] 0.0236 | log fold change Tl+ flux [10] 0.0207 | log fold change Tl+ flux [11] 0.0427 | log fold change Tl+ flux [12] -0.0112 | log fold change Tl+ flux [14] 0.0456 | log fold change Tl+ flux [15] 0.0329 | log fold change Tl+ flux [16] 0.0723
76.8%: viability [1]
active: fluorescence ratio [2] 0.8 | fluorescence ratio [5] 0.78 | log fold change Tl+ flux [13] -0.149 | log fold change Tl+ flux [17] 0.104

C[C@]12CC3CC(N)(C1)C[C@@](C)(C3)C2
85.8% and 102%: viability [1]
inactive: parasite load remaining [1] 113% and 58.5% | fluorescence ratio [2] 1.06 | inhibition [3] 0.4% | inhibition [4] -0.87% | fluorescence ratio [5] 0.95 | fold change [18, 21] 0.918 and 0.871 | z-score ([19]; MELAS cybrid survival, CellTiter-Glo 48 h, stronger effect = higher value) -0.593 | z-score [20] -0.375 and -0.275 | log fold change Tl+ flux [8] -0.00548 | log fold change Tl+ flux [9] -0.0368 | log fold change Tl+ flux [10] 0.033 | log fold change Tl+ flux [11] 0.0342 | log fold change Tl+ flux [12] -0.0162 | log fold change Tl+ flux [13] 0.0086 | log fold change Tl+ flux [14] -0.0112 | log fold change Tl+ flux [15] -0.0288 | log fold change Tl+ flux [16] -0.00234 | log fold change Tl+ flux [17] -0.0124
-0.282: z-score ([19]; Rieske KO mouse fibroblast survival, CellTiter-Glo 72 h)
10500 and 11600: cell count [18, 24]
1.34 and 1.17: fold change [18, 22]
9680 and 10100: cell count [18, 23]

O=c1c(O[C@@H]2O[C@H](CO)[C@H](O)[C@H](O)[C@H]2O)c(-c2ccc(O)c(O)c2)oc2cc(O)cc(O)c12
inactive: parasite load remaining [1] 108% | fluorescence ratio [2] 0.94 | inhibition [3] 1.98% | inhibition [4] 15.3% | fluorescence ratio [5] 1 | z-score [6] -0.00792 | mean signal [7] 249 | log fold change Tl+ flux [8] -0.00852 | log fold change Tl+ flux [9] -0.00723 | log fold change Tl+ flux [10] -0.0335 | log fold change Tl+ flux [11] -0.027 | log fold change Tl+ flux [12] -0.0251 | log fold change Tl+ flux [13] -0.00833 | log fold change Tl+ flux [14] -0.0329 | log fold change Tl+ flux [15] 0.0189 | log fold change Tl+ flux [16] 0.0212 | log fold change Tl+ flux [17] -0.0201
61.9%: viability [1]

c1ccc(-c2ccccn2)nc1
inactive: fold change [18, 21] 0.97 | z-score [20] 0.54 | log fold change Tl+ flux [8] -0.0156 | log fold change Tl+ flux [9] -0.0247 | log fold change Tl+ flux [10] 0.0286 | log fold change Tl+ flux [11] 0.0375 | log fold change Tl+ flux [12] 0.0137 | log fold change Tl+ flux [13] 0.0175 | log fold change Tl+ flux [14] -0.0449 | log fold change Tl+ flux [15] 0.0381 | log fold change Tl+ flux [16] -0.011 | log fold change Tl+ flux [17] 0.000803
9830: cell count [18, 23]
1.38: fold change [18, 22]
10100: cell count [18, 24]

O=c1cnn([C@@H]2O[C@H](CO)[C@@H](O)[C@H]2O)c(=O)[nH]1
79.3%: viability [1]
inactive: parasite load remaining [1] 51.8% | fluorescence ratio [2] 0.94 | inhibition [3] -2.84% | inhibition [4] -1.97% | fluorescence ratio [5] 0.89 | z-score [6] -0.659 | mean signal [7] 301 | log fold change Tl+ flux [8] -0.0103 | log fold change Tl+ flux [9] 0.0132 | log fold change Tl+ flux [10] -0.027 | log fold change Tl+ flux [11] 0.00308 | log fold change Tl+ flux [12] -0.026 | log fold change Tl+ flux [13] 0.00432 | log fold change Tl+ flux [14] -0.00973 | log fold change Tl+ flux [15] -0.0295 | log fold change Tl+ flux [16] -0.0439 | log fold change Tl+ flux [17] -0.0257

CCC[C@@H]1C[C@@H](C(=O)N[C@H]([C@@H](C)O)[C@H]2O[C@H](SC)[C@H](O)[C@@H](O)C2O)N(C)C1 (some centres not stated)
inactive: parasite load remaining [1] 97.8% | fluorescence ratio [2] 0.98 | inhibition [3] -5% | inhibition [4] -3.53% | fluorescence ratio [5] 1.03 | mean signal [7] 237 | log fold change Tl+ flux [8] 0.0293 | log fold change Tl+ flux [9] -0.0324 | log fold change Tl+ flux [10] 0.0245 | log fold change Tl+ flux [11] 0.0251 | log fold change Tl+ flux [12] 0.0541 | log fold change Tl+ flux [13] -0.0022 | log fold change Tl+ flux [14] -0.0579 | log fold change Tl+ flux [15] -0.0468 | log fold change Tl+ flux [16] -0.0617 | log fold change Tl+ flux [17] -0.0428
91%: viability [1]

O=c1[nH]c2ccccc2c2ccccc12
8280 and 2920: cell count [18, 24]
inactive: fold change [18, 21] 0.926 and 0.97 | z-score [20] 0.885 | log fold change Tl+ flux [8] 0.027 | log fold change Tl+ flux [9] 0.0377 | log fold change Tl+ flux [10] 0.0285 | log fold change Tl+ flux [11] 0.0704 | log fold change Tl+ flux [12] -0.0148 | log fold change Tl+ flux [13] 0.0279 | log fold change Tl+ flux [14] -0.057 | log fold change Tl+ flux [15] 0.0385 | log fold change Tl+ flux [16] -0.0579 | log fold change Tl+ flux [17] -0.0287
7660 and 2830: cell count [18, 23]
0.939 and 0.926: fold change [18, 22]
